# Experimental data as given in PubChem BioAssay (Tox21).
# Values joined by “and” are separate entries in the source; they are usually repeats but may differ in a detail not shown here. Identical values can stand only once. Values without a mark were called inactive. Records with an inconclusive call do not appear. Entries that show only a call come without a potency. Active and inactive are the calls of the source. Unless noted, calls come from the whole dose curve; as a rule, active = well fitted curve in the direction sought with a large enough effect in the repeat runs; inconclusive = weak or mixed curves; inactive = no such curve, though single readings can be large; an effect the other way counts as inactive or inconclusive.
# Assays:
# [1] = qHTS assay to identify small molecule agonists of the hypoxia (HIF-1) signaling pathway - cell viability counter screen (AID 1224844; calls by dose curve; note: nearly all actives have a fitted effect of over 50% in size)
# In short: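 CellTiter-Glo luminescence read-out, 30 min RT, taken in the same wells as the beta-lactamase HRE reporter assay; HRE-bla ME-180 cells, 0.5% dialyzed FBS, 17 hr compound treatment at 37C, 5% CO2.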
# [2] = qHTS assay to identify small molecule agonists of H2AX (AID 1224845; active = well fitted activation curve with a large enough effect in the signal ratio in the repeat runs, not every such curve was filed as active; the % refers to the signal ratio)
# In short: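 Wild-type CHO-K1 cells plated overnight, then exposed 3 hr at 37C to compounds at 15 concentrations (0.76% DMSO). Lysed, then HTRF anti-pH2AX(S139)-cryptate/anti-H2AX-d2 detection after 24 hr at room temperature; emissions 665 and 620 nm.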
# [3] = qHTS assay to identify small molecule agonists of the hypoxia (HIF-1) signaling pathway (AID 1224846; active = well fitted activation curve with a large enough effect in the signal ratio in the repeat runs, not every such curve was filed as active; the % refers to the signal ratio)
# In short: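 Beta-lactamase FRET read-out (CCF4-AM substrate) from ME-180 cells carrying an HRE-driven bla reporter, after 17 hrs compound exposure at 37C/5% CO2. Cells were seeded at 2,000 per well in 0.5% dialyzed FBS medium and preincubated 5 hrs.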
# [4] = qHTS assay to identify small molecule agonists of H2AX - cell viability counter screen (AID 1224847; calls by dose curve; note: top concentration of the series differs between compounds; nearly all actives have a fitted effect of over 30% in size)
# In short: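 Viability of CHO-K1 (wild type) cells after 3 hr compound exposure was measured by CellTiter-Glo luminescence.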
# [5] = qHTS assay to identify small molecule antagonists of the estrogen related receptor (ERR) signaling pathway from Tox21 library (AID 1224848); note: nearly all actives have a fitted effect of over 50% in size
# In short: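 First, 2,000 ERR cells per well were plated and held 6 h at 37 C/5% CO2. Next, compounds in DMSO were pinned in and left 18 h at 37 C. Finally, ONE-Glo was added and luminescence read after 30 min at room temperature.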
# [6] = qHTS RealTime-Glo MT Cell Viability Assay in HepG2 cells - 24 hour (AID 1224867); note: nearly all actives have a fitted effect of over 50% in size
# In short: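 HepG2 cells were seeded at 600 cells/well together with NanoLuc luciferase and a cell-permeant prosubstrate, preincubated 5 h at 37 C/5% CO2, then pin-dosed with compounds in DMSO. Nonlytic luminescence from viable cells was read at each time point.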
# [7] = qHTS RealTime-Glo MT Cell Viability Assay in HEK293 cells - 32 hour (AID 1224868); note: nearly all actives have a fitted effect of over 50% in size; note: potency is the fitted concentration of half-maximal effect
# In short: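 HEK293 cells were seeded at 600 cells/well together with NanoLuc luciferase and cell-permeant prosubstrate, preincubated 5 h at 37 C/5% CO2, then given compound in DMSO by pintool. Luminescence from viable-cell prosubstrate reduction was read repeatedly over 40 h.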
# [8] = A CellTox Green Cytotoxicity Assay to monitor cytotoxicity in HEK293 cells - 0 hour (AID 1224869); note: nearly all actives have a fitted effect of over 50% in size
# In short: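 Read-out: fluorescence of a cell-impermeant cyanine dye staining DNA of dead cells, proportional to cytotoxicity. HEK293, 600 cells/well with reagent, compound (23 nL DMSO) added after 5 h; reads at 0, 8, 16, 24, 32, 40 h.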
# [9] = qHTS RealTime-Glo MT Cell Viability Assay in HepG2 cells - 40 hour (AID 1224870); note: nearly all actives have a fitted effect of over 50% in size
# In short: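 HepG2 cells mixed with RealTime-Glo MT reagents (NanoLuc plus cell-permeant prosubstrate) were seeded at 600 cells/well, incubated 5 h at 37 C/5% CO2, then pinned with compounds in DMSO; nonlytic luminescence tracked viability during 40 h treatment.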
# [10] = qHTS assay to identify small molecule agonists of the estrogen related receptor (ERR) signaling pathway from Tox21 library (AID 1224849; calls by dose curve; note: nearly all actives have a fitted effect of over 15% in size); settings: ERR reporter cell line, ONE-Glo luciferase, 18 h; at 92.4 µM (top of the series)
# In short: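 Luminescence readout (ONE-Glo, 30 min RT) after 18 h compound exposure at 37 C of NTP-supplied ERR reporter cells; cells were plated 6 h before compound addition by pin tool.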
SMILES,Potency [1],Potency [2],outcome [3],Potency [4],Potency [5],Potency [6],Potency [7],Potency [8],Potency [9],"activity change, positive = activation [10]"
CN=C(NC#N)NCCSCc1nc[nH]c1C,inactive,inactive,inactive,inactive,inactive,inactive,inactive,inactive,inactive,
NCCNCCNCCN,inactive,inactive,inactive,inactive,inactive,inactive,inactive,inactive,inactive,
O=[N+]([O-])c1ccccc1C(F)(F)F,inactive,inactive,inactive,inactive,inactive,,inactive,inactive,inactive,
Cc1cc(C)c(O)c(C)c1,inactive,inactive,inactive,inactive,inactive,inactive,inactive,inactive,inactive,
CCCCC(CC)COC(=O)c1ccc(C(=O)OCC(CC)CCCC)cc1 (configuration not stated),inactive,inactive,inactive,inactive,inactive,,inactive,inactive,inactive,
CCCOCC(C)O (configuration not stated),inactive,inactive,inactive,inactive,inactive,inactive,inactive,inactive,inactive,5.9% and 6.38%
CCCCCCC(=O)O,inactive,inactive,inactive,inactive,inactive,inactive,inactive,inactive,inactive,5.44% and -1.64%
CC(=O)CC(=O)N(C)C,inactive,inactive,inactive,inactive,,inactive,inactive,inactive,inactive,
O=C1OC(=O)c2c(Cl)c(Cl)c(Cl)c(Cl)c21,inactive,inactive,inactive,inactive,inactive,,inactive,inactive,inactive,
CCCCCNCCCCC,inactive,inactive,inactive,inactive,,inactive,inactive,inactive,inactive,
CCCCCCCCO,inactive,inactive,inactive,inactive,,inactive,inactive,inactive,inactive,
C[n+]1ccn(CCO)c1,inactive,inactive,inactive,inactive,inactive,inactive,inactive,inactive,inactive,
CCCCCC(C)=O,inactive,,inactive,inactive,inactive,,inactive,inactive,inactive,9.83% and 4.6%
Oc1ccc(Cc2ccccc2O)cc1,inactive,inactive,inactive,inactive,,inactive,19.7 µM (active),inactive,inactive,
C=C(CC(=O)O)C(=O)O,inactive,inactive,,inactive,,inactive,inactive,inactive,inactive,
CC(C)(C)NC[C@H](O)COc1nsnc1N1CCOCC1,inactive,inactive,,inactive,,,inactive,inactive,inactive,
Cc1ccccc1C=O,inactive,inactive,inactive,inactive,,inactive,inactive,inactive,inactive,
CCOC(=O)c1ccc(O)cc1,inactive,inactive,inactive,inactive,,,inactive,inactive,inactive,
CC(C=O)Cc1ccc(C(C)(C)C)cc1 (configuration not stated),inactive,,inactive,inactive,inactive,inactive,inactive,inactive,inactive,
Cc1ccc(C(C)C)cc1,inactive,inactive,inactive,inactive,,inactive,inactive,inactive,inactive,
OB(O)O,inactive,,inactive,inactive,inactive,inactive,inactive,inactive,inactive,4.58% and 4.55%
O=c1n(CCCN2CCN(c3cccc(Cl)c3)CC2)nc2ccccn12,inactive,inactive,,inactive,,inactive,13.8 µM (active) and 9.52 µM (active),inactive,inactive,
O=C1CCCCCCCCCCC1,inactive,inactive,inactive,inactive,,,inactive,inactive,inactive,
OCCOCCOCCOCCOCCO,inactive,,inactive,inactive,inactive,inactive,inactive,inactive,inactive,
COC(=O)CCCCC(=O)OC,inactive,inactive,inactive,inactive,,inactive,inactive,inactive,inactive,
COCN(COC)c1nc(N(COC)COC)nc(N(COC)COC)n1,inactive,,inactive,inactive,inactive,inactive,inactive,inactive,inactive,-2.4% and 4.33%
